Laboratory results reported in the supplement of paper PMC12350171.
Structures can show the parent of a compound that is named as a salt.

The compounds below were run on P. vulgatus WT (assay: growth AUC normalised to DMSO control (median) (fraction of control); higher = less growth inhibition, active = hit call of the paper). Details: 20 µM;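 active = normalised median growth AUC below 0.1 of DMSO control; inactive = AUC 0.1 or higher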.
Summary of the method: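 For normalised area under the curve, growth curves were truncated at entry into stationary phase, integrated by the trapezoidal rule and divided against vehicle wells on the same plate. The curves came from strains passaged twice overnight without oxygen and then grown in mGAM in 96-well plates at a starting OD578 of 0.01. Each well held an approved-drug library compound at 20 μM with 1% DMSO, and OD578 was read hourly for 24 h in an anaerobic incubator. Values are medians of three biological replicates.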
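Further: active when median AUC fell below 0.1.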

SMILES	growth AUC normalised to DMSO control
CCN[C@H]1CN(CCCOC)S(=O)(=O)c2sc(S(N)(=O)=O)cc21 [Brinzolamide]	0.973 (inactive)
CN1CCCN=C1/C=C/c1cccs1 [Pyrantel tartrate]	0.982 (inactive)
CN1CCc2cccc3c2[C@H]1Cc1ccc(O)c(O)c1-3 [R(-) Apomorphine hydrochloride hemihydrate]	1.05 (inactive)
CCCCCCCN(CC)CCCC(O)c1ccc(NS(C)(=O)=O)cc1 (centres undefined) [Ibutilide fumarate]	0.991 (inactive)
Clc1ccc2c(c1)C(N1CCNCC1)=Nc1ccccc1O2 [Amoxapine]	0.759 (inactive)
Cc1c(OCC(F)(F)F)ccnc1C[S+]([O-])c1nc2ccccc2[nH]1 (centres undefined) [Lansoprazole]	0.973 (inactive)
Nc1ccc(/N=N/c2ccccc2)c(N)n1 [Phenazopyridine hydrochloride]	1.03 (inactive)
C[C@]12CC[C@@H]3c4ccc(O)cc4C[C@@H](CCCCCCCCC[S+]([O-])CCCC(F)(F)C(F)(F)F)[C@H]3[C@@H]1CC[C@@H]2O (some centres undefined) [Fulvestrant]	1.02 (inactive)
OCCOCCN1CCN(C(c2ccccc2)c2ccc(Cl)cc2)CC1 (centres undefined) [Hydroxyzine dihydrochloride]	1 (inactive)
CNCCCC12CCC(c3ccccc31)c1ccccc12 [Maprotiline hydrochloride]	0.985 (inactive)
CC[C@H](C)C(=O)O[C@H]1C[C@H](O)C=C2C=C[C@H](C)[C@H](CC[C@@H](O)C[C@@H](O)CC(=O)O)[C@H]21 [Pravastatin]	1.06 (inactive)
S=c1[nH]cnc2nc[nH]c12 [Mercaptopurine]	1 (inactive)
CC/C(=C(\c1ccccc1)c1ccc(OCCN(C)C)cc1)c1ccccc1 [Tamoxifen citrate]	0.978 (inactive)
CC(=O)OCC(=O)[C@@]1(O)CC[C@H]2[C@@H]3CCC4=CC(=O)CC[C@]4(C)[C@@]3(F)[C@@H](O)C[C@@]21C [Fludrocortisone acetate]	1.04 (inactive)
CC[C@@H](CO)NCCN[C@@H](CC)CO [Ethambutol dihydrochloride]	0.998 (inactive)
O=C(Nc1cccc2c(=O)cc(-c3nnn[nH]3)oc12)c1ccc(OCCCCc2ccccc2)cc1 [Pranlukast]	0.957 (inactive)
CC(=C(CCO)SSCC1CCCO1)N(C=O)Cc1cnc(C)nc1N (stereo in doubt) [Fursultiamine hydrochloride]	0.995 (inactive)
Cc1ncc([N+](=O)[O-])n1CC(O)CCl (centres undefined) [Ornidazole]	0.00943 (active)
CCC(=O)O[C@]1(C(=O)SCF)[C@H](C)C[C@H]2[C@@H]3C[C@H](F)C4=CC(=O)C=C[C@]4(C)[C@@]3(F)[C@@H](O)C[C@@]21C [Fluticasone propionate]	0.988 (inactive)
Cc1cccc(C)c1OCC(C)N (centres undefined) [Mexiletine hydrochloride]	1.05 (inactive)
CCC(=O)OCC(=O)[C@@]1(OC(=O)CC)[C@H](C)C[C@H]2[C@H]3[C@H]([C@@H](O)C[C@@]21C)[C@@]1(C)C=CC(=O)C=C1C[C@H]3Cl [Alclometasone dipropionate]	1.04 (inactive)
NC(=O)c1cccnc1 [Nicotinamide]	1.1 (inactive)
c1ccc(CC2=NCCN2)cc1 [Tolazoline hydrochloride]	1.07 (inactive)
COc1cccc2c1C(=O)c1c(O)c3c(c(O)c1C2=O)C[C@@](O)(C(=O)CO)C[C@@H]3O[C@H]1C[C@H](N)[C@H](O)[C@H](C)O1 [Doxorubicin hydrochloride]	0.966 (inactive)
CC(=O)NC[C@H]1CN(c2ccc(N3CCOCC3)c(F)c2)C(=O)O1 [Linezolid]	0.011 (active)
NC1CCN(c2nc3c(cc2F)c(=O)c(C(=O)O)cn3-c2ccc(F)cc2F)C1 (centres undefined) [Tosufloxacin hydrochloride]	0.012 (active)
CCn1cc(C(=O)O)c(=O)c2cc(F)c(N3CCNCC3)cc21 [Norfloxacin]	0.865 (inactive)
CCC1=C(C)CN(C(=O)NCCc2ccc(S(=O)(=O)NC(=O)N[C@H]3CC[C@H](C)CC3)cc2)C1=O [Glimepiride]	1.01 (inactive)
COc1ccc(C(=O)c2ccccc2O)c(O)c1 [Dioxybenzone]	1.01 (inactive)
